Values joined by “and” are separate entries in the source; they are usually repeats but may differ in a detail not shown here. Equal values may be shown once. Out of some 190,000 compounds screened, about 1,300 (0.68%) were called active. The sample as a whole holds a higher share of actives than the screen did. Unmarked numbers belong to inactive results. No stated cut-off is given here; in the data, active means inhibition above about 50%; inactive means the rest.
These compounds were tested against Mannose-6-phosphate isomerase (Homo sapiens) (UniProt P34949) (assay: human PMI inhibitors, high substrate, primary screen, biochemical, fluorescence intensity, high mannose 6-phosphate (AID 1220)). Details: recombinant PMI enzyme, coupled fluorescence intensity; at 20 µM; hits give high values.
Chain of Mannose-6-phosphate isomerase (Homo sapiens) (P34949 whole entry, looked up): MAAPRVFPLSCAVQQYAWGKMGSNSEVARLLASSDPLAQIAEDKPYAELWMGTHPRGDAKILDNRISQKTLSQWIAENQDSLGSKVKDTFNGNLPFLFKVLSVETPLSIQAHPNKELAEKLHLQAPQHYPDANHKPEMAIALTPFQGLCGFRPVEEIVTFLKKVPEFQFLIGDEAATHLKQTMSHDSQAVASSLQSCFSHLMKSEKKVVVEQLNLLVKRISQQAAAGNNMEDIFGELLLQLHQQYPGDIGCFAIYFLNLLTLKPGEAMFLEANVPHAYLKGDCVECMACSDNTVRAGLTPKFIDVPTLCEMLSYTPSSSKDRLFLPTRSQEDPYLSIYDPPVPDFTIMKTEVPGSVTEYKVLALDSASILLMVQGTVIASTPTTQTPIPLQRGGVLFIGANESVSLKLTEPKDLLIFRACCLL

Q: `c1coc(C2=Nc3cccc4cccc(c34)N2)c1` was tested. Which inhibition did it give?
A: The inhibition was 63.6% (active).

Q: How did the inhibition turn out when `O=C(NCc1ccccc1)C1=C[C@H](c2ccc(C(F)(F)F)cc2)C[C@H](OCc2ccc(CO)cc2)O1` was run?
A: The inhibition was 46.8%.

Q: For `CCOC(=O)C1=C(C)NC(C)=C(C(=O)OC)C1c1cccc([N+](=O)[O-])c1` (stereo not drawn), which inhibition is on record?
A: The inhibition was 9.7% and -2%.

Q: Which inhibition does the source give for `Oc1ccc(/C=N/Nc2cc(N3CCCC3)nc(N3CCCC3)n2)cc1` here?
A: Its inhibition is 58.7% (active).

Q: For `COc1ccccc1NC(=O)C/C(N)=N/O`, which inhibition is on record?
A: The inhibition was -9.6%.

Q: Which inhibition does the source give for `COc1ccc(Cn2nnnc2C(c2ccc3ncccc3c2)N2CCN(C3CCCCC3)CC2)cc1` (stereo not drawn) here?
A: The inhibition was -3.1%.

Q: How did the inhibition turn out when `Cc1cc(-c2ccco2)n(CC(=O)O)n1` was run?
A: Its inhibition is -2.6%.

Q: For `COc1ccccc1-c1nc2cc3ccccc3cc2nc1-c1ccccc1OC`, which inhibition is on record?
A: The inhibition was 50.1% (active).

Q: For `CC1CCCCC1NCc1cccc([N+](=O)[O-])c1` (stereo not drawn), which inhibition is on record?
A: The inhibition was 2.2%.

Q: Which inhibition does the source give for `CCCn1c(CCc2ccccc2)n[nH]c1=S` here?
A: The inhibition was 2.6%.

Q: With `COc1ccc(-n2cc(CNCC3CCOCC3)c(-c3cccc(F)c3)n2)cc1` as the compound, how does the inhibition read?
A: The inhibition was 4.6%.

Q: `O=C(Cc1cccc2ccccc12)NCCOc1ccccc1F` was tested. Which inhibition did it give?
A: Its inhibition is 23.4%.

Q: With `CCN1CCN(CCOCCOc2ccccc2-c2ccccc2)CC1` as the compound, how does the inhibition read?
A: Its inhibition is -4.3%.

Q: With `C=CCNc1nc(N2CCOCC2)c(C#N)c2c1CN(C)CC2` as the compound, how does the inhibition read?
A: The inhibition was 37.3%.

Q: How did the inhibition turn out when `COC(=O)CSc1cc(C)nc2ccc(OC)cc12` was run?
A: The inhibition was 7.7%.

Q: For `Oc1ccc(-c2cn3c(n2)SCC3)cc1`, which inhibition is on record?
A: The inhibition was -10.9%.

Q: Which inhibition does the source give for `CN1CCN(C(=O)c2ccccc2NC(=O)C(C)(C)C)CC1` here?
A: The inhibition was 10.4%.

Q: With `COc1ccc(NC(=S)NCC2CCN(c3ccc(OC)cc3)C2)cc1` (stereo not drawn) as the compound, how does the inhibition read?
A: The inhibition was 55.3% (active).

Q: With `CCOC(=O)C1Sc2[nH]c(=O)sc2C(c2ccc(Cl)cc2)C1C(=O)OCC` (stereo not drawn) as the compound, how does the inhibition read?
A: The inhibition was -88.8%.

Q: With `CC(C)(C)CNc1cc(N2CCCC2)ccc1[N+](=O)[O-]` as the compound, how does the inhibition read?
A: The inhibition was 11.3%.

Q: Which inhibition does the source give for `CC(C)CN1C(=O)/C(=C(/C#N)C(=O)NC2CCCCC2)c2ccccc21` here?
A: Its inhibition is 20%.

Q: With `O=S(=O)(O/N=C1\CCCc2ccccc21)c1ccccc1` as the compound, how does the inhibition read?
A: The inhibition was -10.1%.

Q: `CN1C(=O)CC(C(=O)O)SC1=Nc1ccc(F)cc1` (stereo not drawn) was tested. Which inhibition did it give?
A: The inhibition was -4.1%.

Q: For `O=C(C1CCCCN1S(=O)(=O)c1ccccc1)N1CCN(Cc2ccccc2)CC1` (stereo not drawn), which inhibition is on record?
A: Its inhibition is -3.3%.

Q: How did the inhibition turn out when `COc1ccc(NC(=O)C(c2cc3c(cc2[N+](=O)[O-])OCO3)N(C)c2ccccc2)cc1` (stereo not drawn) was run?
A: The inhibition was 43.1%.

Q: How did the inhibition turn out when `CCCN1C(=O)/C(=C\C=C2/Sc3ccccc3N2CCO)SC1=S` was run?
A: The inhibition was 10.5%.

Q: For `COc1ccc(N2C(=O)CC(Sc3nc4c(cc3C#N)CCC4)C2=O)cc1` (stereo not drawn), which inhibition is on record?
A: The inhibition was 57.1% (active).

Q: `CCCCCn1c(NC(=O)c2ccco2)c(S(=O)(=O)c2ccc(C)cc2)c2nc3ccccc3nc21` was tested. Which inhibition did it give?
A: Its inhibition is 50.2% (active).

Q: For `COc1ccccc1C(=O)Nc1ccccc1SC`, which inhibition is on record?
A: Its inhibition is 10.6%.

Q: For `COc1cc(C2C(C(C)=O)=C(O)C(=O)N2CCc2c[nH]c3ccccc23)ccc1O` (stereo not drawn), which inhibition is on record?
A: The inhibition was 21.6%.

Q: How did the inhibition turn out when `C=CCOc1c(Cl)cc(CNc2ccc(C)c(Cl)c2)cc1OC` was run?
A: Its inhibition is 12.6%.

Q: For `Oc1cccc(/C=N/Nc2cc(N3CCCC3)nc(N3CCCC3)n2)c1`, which inhibition is on record?
A: The inhibition was 59.8% (active).

Q: With `COC(=O)C1=C2SC(C)C(=O)N2C(N)=C(C#N)C1c1cc(OC)c(OC)c(OC)c1` (stereo not drawn) as the compound, how does the inhibition read?
A: The inhibition was 24.2%.

Q: How did the inhibition turn out when `O=C(O)CCCN1C(=O)/C(=C/c2ccc(-c3nc4ccccc4s3)o2)SC1=S` was run?
A: Its inhibition is -50.1%.

Q: With `CCCOc1ccc(C(=O)c2nc3c(n2O)CCCC3)cc1` as the compound, how does the inhibition read?
A: Its inhibition is -4.1%.

Q: How did the inhibition turn out when `CCCCNC(=S)N(C)/N=C/c1c(C)[nH]c2ccccc12` was run?
A: Its inhibition is 9.5%.

Q: How did the inhibition turn out when `Cc1nc(NC(=O)CSc2nnnn2Cc2ccccc2)sc1C` was run?
A: Its inhibition is 5.5%.

Q: For `CC(=O)Nc1nonc1NC(C)=O`, which inhibition is on record?
A: The inhibition was 10.7%.

Q: Which inhibition does the source give for `Cc1ccc(NC(=O)c2cc3ccccc3o2)cc1S(=O)(=O)N(C)C` here?
A: Its inhibition is 36.9%.

Q: For `Cc1[nH][nH]c(=O)c1C(c1c(C)[nH][nH]c1=O)c1cn(Cc2ccccc2Cl)c2ccccc12`, which inhibition is on record?
A: The inhibition was 50.3% (active).

Q: Which inhibition does the source give for `Cn1cnnc1SC/C(O)=C(\C#N)c1nc2ccccc2[nH]1` here?
A: Its inhibition is 0.7%.

Q: For `O=C(Nc1ccc(N2CCOCC2)c2nonc12)C1CCCC1`, which inhibition is on record?
A: Its inhibition is 44.8%.

Q: How did the inhibition turn out when `O=C(CSc1nnc(-c2ccco2)o1)NC1CCCCCC1` was run?
A: Its inhibition is -4.7%.

Q: For `CCOc1ccc(NCC2CCOC(C)(C)C2)cc1` (stereo not drawn), which inhibition is on record?
A: Its inhibition is 50.9% (active).

Q: `CCOC(=O)c1c(NC(=O)CSc2nnc(CNC(=O)c3ccco3)n2C)sc2c1CCC2` was tested. Which inhibition did it give?
A: Its inhibition is 4.5%.

Q: For `Oc1c(C=Nc2cccc3cccnc23)sc2ccccc12`, which inhibition is on record?
A: The inhibition was -3.1%.

Q: `CC1=C(C)/C(=N/OC(=O)c2cccc([N+](=O)[O-])c2)C=CC1=O` was tested. Which inhibition did it give?
A: Its inhibition is 13.4%.

Q: How did the inhibition turn out when `N#Cc1c(N)n(CCNC(=O)c2ccccc2)c2nc3ccccc3nc12` was run?
A: Its inhibition is 24.7%.
